HT1080-NT tox – kills 2HG-producing HT-1080-NT fibrosarcoma cells; HT-1080-NT fibrosarcoma viability, CellTiter-Glo ATP luminescence, 48 h; Potency, µM (titrated, usually from 46.1 µM), hits mostly cytotoxic; hit rate 1.6% among 360,000; AID 686970;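 also: NT is the 2HG producing partner of a matched IDH1 knockdown line; nearly all actives have a fitted effect of over 55% in size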
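Luminescent CellTiter-Glo readout after 48 hours of compound exposure at 37 degrees C defined viability of HT-1080-NT cells. Activity was normalized to DMSO wells and cell-free media wells; concentration-response curves were fitted and assigned curve classes.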
KB-V1 cytotox – kills drug-selected multidrug resistant KB-V1 cells. KB-V1 MDR cells viability, CellTiter-Glo, 72 h. Potency, µM (series often up to 46.1 µM), most hits filed as cytotoxic. hit rate 3.4% among 400,000. AID 1347076; also: nearly all actives have a fitted effect of over 60% in size
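Potencies derive from concentration-effect curves fitted to normalized luminescence (CellTiter-Glo) of KB-V1 cells treated for 72 h at 37 degrees C in phenol-red-free DMEM containing 10% FBS.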
TGFb inhibitor – TGF-b pathway inhibition; HepG2 CAGA-GFP TGF-b/SMAD3 reporter, GFP fluorescence, 18 h; TGF-beta stimulated, 500 pg/mL final; Potency, µM (titrated, usually from 46.1 µM), usual class: inhibitors; hit rate 1.2% among 410,000; also: nearly all actives have a fitted effect of over 65% in size
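Read-out: total well GFP (ex488/em500-530) summed from mean per-cell fluorescence. Cells: HEPG2 CAGA-GFP, 1% FBS DMEM, 18 h at 37 degrees C with 500 pg/mL final TGF-beta. Unstimulated wells served as the full-inhibition control; stimulated DMSO wells = 0%.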
KB-3-1 cytotox – KB-3-1 parental cell cytotoxicity; KB-3-1 viability, CellTiter-Glo ATP luminescence, 72 h; Potency, µM (titrated, usually from 46.1 µM), actives largely listed as cytotoxic; hit rate 1.4% among 400,000; AID 1347075; also: nearly all actives have a fitted effect of over 60% in size
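KB-3-1 parental drug-naive adenocarcinoma cells in DMEM/10% FBS, incubated 72 h at 37 C with pin-transferred compounds across a concentration series. Viability by CellTiter-Glo luminescence; concentration-response curves fitted after normalization.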
HepG2 viability – kills HepG2 cells in TGF-b inhibitor counter-screen | HepG2 CAGA-GFP viability, ATP luminescence, 18 h | Potency, µM (highest dose often 46.1 µM), most hits filed as cytotoxic | hit rate 0.76% among 410,000 | AID 588856
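CellTiter-Glo luminescence gave cytotoxicity after 18 hours at 37 degrees C. The cells were HepG2 CAGA-GFP in 1% FBS DMEM, stimulated with 500 pg/mL TGF-beta after compound addition. %Activity was normalised to no-cell wells (complete cell-killing) and DMSO (no toxicity), and curves were fitted and classified.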
HT1080 IDH1KD tx – kills HT-1080 cells with IDH1 knockdown | HT-1080 IDH1 knockdown viability, ATP luminescence, 48 h | Potency, µM (series often up to 46.1 µM), hits mostly cytotoxic | hit rate 2% among 360,000 | AID 686971
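In this qHTS, HT-1080 cells depleted of IDH1 are exposed for 48 h at 37 °C to compound titrations. Toxicity is scored from CellTiter-Glo luminescence, with DMSO as full viability and medium alone as none.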
A number is an active result; i = inactive; ? = inconclusive; nt = no result shown. A selection: hits, their analogues and other compounds. The true share with any hit is near 6.6%. Calls follow the shape of the dose curve; as a rule, active = well fitted curve in the direction sought with a large enough effect; inconclusive = small, poorly fitted or top-dose-only effect, or another doubt; inactive = no such curve, though single readings can be large; an effect the other way counts as inactive or inconclusive.

SMILES	HT1080-NT tox	KB-V1 cytotox	TGFb inhibitor	KB-3-1 cytotox	HepG2 viability	HT1080 IDH1KD tx
COc1ccc2nc(C)cc(Nc3ccccc3OC)c2c1	i	i	i	i	i	i
Cc1ccc(S(=O)(=O)N2CCN(C(=O)c3ccccc3)C2C(C)C)cc1 (centres undefined)	i	?	i	i	i	i
COC(=O)c1cc2ccsc2n1CC(=O)Nc1cc(Cl)ccc1OC	7.9µM	?	?	?	i	?
CCOCc1cc(CN2CCN(c3ccccc3OC)CC2)c(O)c2ncccc12	nt	nt	nt	nt	1.58µM	nt
Cc1ccc(-c2cc3nccc(-c4cc([N+](=O)[O-])ccc4O)n3n2)cc1	nt	?	?	23µM	i	nt
CCOc1cc(/C=C2\C(=O)ON=C2c2ccccc2)cc(Br)c1O	?	?	i	?	i	?
COc1ccc(-c2ccc(SCC(=O)c3cccs3)nn2)cc1OC	i	2.3µM	i	i	i	i
CC(C)n1cc(CN2CCC(C(=O)Nc3ccc(Oc4ccccc4F)cc3)CC2)cn1	?	i	?	?	i	21µM
O=C(NCCCN1CCOCC1)c1cc(-c2cccs2)on1	?	i	i	i	i	11.2µM
Cn1cc([N+](=O)[O-])c(C(=O)Nc2nc(-c3ccc(Cl)cc3)cs2)n1	2.9µM	13µM	?	6.5µM	6.3µM	3.3µM
CCN(CC)c1ccc(C(=O)N/N=C(\C)c2ccc(O)cc2)cc1	?	i	i	13µM	i	?
COc1ccccc1C1C=C(c2ccccc2)Nc2nnnn21 (centres undefined)	?	8.2µM	i	13µM	i	16.4µM
CC(C)(C)C(=O)Cn1ncc(N2CCOCC2)c(Cl)c1=O	i	i	i	i	i	i
Cc1ccc(Cn2c(SCc3ccc(C(=O)NCCc4ccccc4)cc3)nc3ccncc32)cc1	nt	nt	?	nt	i	nt
CCCc1c(-c2ccc(Cl)cc2)ncn1Cc1ccccc1OC	?	18.4µM	nt	16.4µM	nt	?
O=C(c1sc2ccccc2c1Cl)N(Cc1ccccc1)C1CCS(=O)(=O)C1 (centres undefined)	i	20.6µM	i	i	i	i
COc1cccc(-c2nc(SCc3ccc(C)cc3)n3[nH]c(=O)cc3n2)c1	nt	i	?	i	i	nt
COC(=O)CCC(=O)N(CCN(C(=O)CCC(=O)OC)c1ccccc1)c1ccccc1	i	i	i	i	i	i
COC(=O)c1c(C)n(-c2ccc(C)cc2)c2ccc(O)cc12	12.6µM	?	?	?	i	20µM
Oc1[nH]c2ccccc2c1N=NC(=S)NCC1CCCO1 (centres undefined)	i	11.6µM	i	i	i	i
Cc1ccc(S(=O)(=O)N2CCN(c3nc(-c4cnccn4)nc4ccccc34)CC2)cc1	i	nt	nt	nt	nt	i
COc1cc2sc3ccc(-c4ccc5[nH]ccc5c4)cc3c(=O)c2cc1OC	i	?	i	i	i	i
CC1=C(C#N)C(NC(=O)c2ccccc2)(C(F)(F)F)C(=O)N1 (centres undefined)	nt	i	i	i	i	nt
O=C(Nc1cccnc1)c1sc(Nc2ccccc2)nc1-c1ccccc1	i	15µM	i	?	i	i
CCOC(=O)c1c(NC(=O)CSc2nnc(-c3c[nH]c4ccccc34)n2C)sc2c1CCCC2	i	i	i	?	i	i
SMILES	HT1080-NT tox	KB-V1 cytotox	TGFb inhibitor	KB-3-1 cytotox	HepG2 viability	HT1080 IDH1KD tx
COC(=O)c1ccc(OCC2c3cc(OC)c(OC)cc3CCN2C(=O)Cc2ccc(OC)c(OC)c2)cc1 (centres undefined)	nt	?	i	i	i	nt
Cc1nc2sc3c(NCc4ccco4)ncnc3c2c2c1COC(C)(C)C2	i	18µM	i	?	i	?
O=C(NCCN1CCCCC1)c1ccc(Oc2cc(Cl)cc(Cl)c2)o1	?	?	?	i	i	25.9µM
COc1ccc(OC)c(/C=C(/C#N)c2nc(-c3ccc(-c4ccccc4)cc3)cs2)c1	nt	nt	i	nt	i	nt
CCOc1ccc(NC(=S)c2ccncc2)cc1	?	20.6µM	i	23.1µM	i	i
CC(=O)c1cccc(-c2ccnc3c2CC(C(=O)Nc2cccc(NS(C)(=O)=O)c2)O3)c1 (centres undefined)	?	i	i	?	i	18µM
CCCN(C(=O)Nc1cn(CC(C)C)c(=O)c2ccccc12)c1ccc(F)cc1	nt	?	i	i	i	nt

Bioassay records from PubChem BioAssay.
